# Screening data as filed in PubChem.
# SF-1 inh – inhibitors of human SF-1, primary screen, cell-based, CHO-K1, Gal4-SF-1 LBD, luciferase luminescence. CHO-K1 Gal4-SF-1 LBD luciferase reporter. inhibition, % at 10 µM. AID 525, 2006. Steroidogenic factor 1 (Homo sapiens), Q13285. 0.55% of 65,000 active;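 active means inhibition above the mean inhibition of all tested compounds plus 3 SD, cut at about 48% in these data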
# Target sequence (Q13285 whole entry, looked up, the tested form may be a part): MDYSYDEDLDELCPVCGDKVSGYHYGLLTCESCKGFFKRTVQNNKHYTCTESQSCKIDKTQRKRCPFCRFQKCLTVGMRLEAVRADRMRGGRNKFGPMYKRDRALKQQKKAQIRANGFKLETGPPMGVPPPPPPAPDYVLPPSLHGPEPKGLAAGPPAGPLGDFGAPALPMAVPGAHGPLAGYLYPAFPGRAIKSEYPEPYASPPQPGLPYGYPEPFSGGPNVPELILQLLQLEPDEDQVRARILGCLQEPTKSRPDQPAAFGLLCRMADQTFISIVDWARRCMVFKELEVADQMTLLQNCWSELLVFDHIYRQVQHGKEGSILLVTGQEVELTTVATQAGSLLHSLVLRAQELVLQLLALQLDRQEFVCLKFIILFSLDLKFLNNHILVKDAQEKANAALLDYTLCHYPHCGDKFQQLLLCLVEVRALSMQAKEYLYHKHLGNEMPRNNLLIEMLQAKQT
# A number is an active result; - = inactive. Only a selection was taken, and hits are over-represented in it overall.
SMILES,SF-1 inh
O=C(Nc1nccs1)c1ccc(NC(=O)c2ccco2)cc1,-
CCOC(=O)c1c(C)[nH]c(C(=O)COC(=O)C2CC2C)c1C (centres undefined),-
CC(C)OC(=O)Cn1c(=O)oc2ccccc21,-
CC(=O)Nc1ccc(C(=O)Nc2ccc(S(=O)(=O)N3CCCC3)cc2)cc1,-
CCOc1ccc(-c2cc(CCCC(=O)NCCc3ccc(OC)c(OC)c3OC)no2)cc1,52
Cc1cc(C)nc(SCCS(=O)Cc2ccc(Cl)cc2)n1 (centres undefined),-
COc1ccc2sc(NC(C)=O)nc2c1,-
CCOC(=O)N1CCC(NC(=O)c2ccc(OC)c(CN3CC(=O)N4CCCC4C3=O)c2)CC1 (centres undefined),-
Cc1ccc(N(C=NC#N)CC(=O)N2CCN(c3ccccc3)CC2)cc1,-
CC1CCc2nc(NC(=O)Cc3cccs3)sc2C1 (centres undefined),-
COc1ccc(C(=O)Nc2cccc(OC)c2)cc1,-
COc1ccc(-c2nnc(SCCC(=O)O)n2C)cc1OC,-
COc1ccc(/C=N\n2nnc3ccccc32)cc1,70
CCOC(=O)c1c(C)[nH]c(C(=O)C(C)OC(=O)c2cccc(OCc3c(C)noc3C)c2)c1C (centres undefined),81
CS(=O)(=O)c1ccc2nc(NC(=O)c3ccco3)sc2c1,-
O=C(OC(C(=O)NCc1cccs1)c1ccccc1Cl)c1ccco1 (centres undefined),-
c1ccc(-c2nnc(-c3ccccn3)nn2)nc1,-
C=CCn1c2ccccc2c2nnc(SCCCn3c(=O)[nH]c4ccccc43)nc21,-
O=S1CCCSC1c1cccnc1 (centres undefined),-
Cc1cccc(-n2ncc3c(NCc4ccccc4)ncnc32)c1,-
Cc1oc2cc(O)cc(O)c2c(=O)c1-c1ccc2c(c1)OCCCO2,-
O=C(NC(NCc1ccccn1)(C(F)(F)F)C(F)(F)F)c1ccco1,-
Cc1nc(-c2ccccc2)sc1C(N)=O,-
c1ccc(-c2cccc(-c3ccccn3)n2)nc1,87
COc1ccc(-c2noc(CCC(=O)NCCN3CCN(c4ccccc4F)CC3)n2)cc1,-
SMILES,SF-1 inh
O=C(Nc1ccc(N2CCOCC2)cc1)c1cnsn1,69
Nc1cccc(-c2nc3ccc(N)cc3s2)c1,61
CCOC(=O)CSc1nc(-c2ccc3c(c2)OCO3)ccc1C#N,-
COC(=O)c1ccc(CSc2nc3c(c(=O)n2-c2ccc(Br)cc2)SCC3)o1,-
C/C(N)=C(/C#N)C(=O)COC(=O)c1cc(C)n(-c2ccc(F)cc2)c1C,-
COc1ccc(OC)c(S(N)(=O)=O)c1,-
CC1CCCCC1NS(=O)(=O)c1ccc(S(=O)(=O)NCc2ccncc2)cc1 (centres undefined),70
Cc1nn(-c2ccccc2)c2sc(C(=O)OC3CCOC3=O)cc12 (centres undefined),-
COc1cccc(NC(=O)c2nc3ncccn3n2)c1,-
CC(C)C1N=C2c3ccccc3N=C(SCc3cc(=O)n4ccccc4n3)N2C1=O (centres undefined),-
COc1ccc(C(=O)Nc2nnc(C(F)(F)F)s2)cc1,-
O=C(CNc1ccc(Oc2ccccc2)cc1)N1CCOCC1,-
CS(=O)(=O)c1nc(-c2ccccc2)cc(C(F)(F)F)n1,52
c1ccc2nc(-c3nc4ccccc4[nH]3)ccc2c1,67
COc1ccccc1NC(=O)C1=C(C)Nc2nc(CCCO)nn2C1c1ccc2c(c1)OCO2 (centres undefined),-
Cc1ccc(-n2nnc3c(SCC(=O)NCc4ccco4)ncnc32)cc1,-
Cc1nn(-c2ccccc2)c2sc(C(=O)N(CC(=O)NC(C)(C)C)Cc3ccco3)cc12,-
O=C(NCC(c1cccnc1)N1CCN(c2ccc(F)cc2)CC1)c1ccc2c(c1)OCO2 (centres undefined),-
NC(Cc1cccc2nsnc12)C(=O)O (centres undefined),-
CCc1ccccc1N(CC(=O)NCc1ccco1)C(=O)c1snc(C(N)=O)c1N,-
COc1cccc(-c2nnc(Nc3nc4c(F)cccc4s3)o2)c1,-
CN(C)S(=O)(=O)c1ccc(C(=O)N2CCC(c3nc4ccccc4o3)CC2)cc1,-
CCC(OC(=O)CCc1nc2ccccc2[nH]c1=O)C(=O)c1ccccc1 (centres undefined),-
c1ccc2c(c1)CCN(CCCNc1nc3ccccc3n3cnnc13)C2,-
C/[N+]([O-])=C1\Cc2ccccc2C1=O,-
SMILES,SF-1 inh
c1ccc(-c2nc(N3CCCCCC3)c3ccccc3n2)nc1,86
COc1ccccc1N(Cc1cc2cccc(C)c2[nH]c1=O)C(=O)C(C)C,-
CC1(C)COCN1S(=O)(=O)c1ccc(C(=O)Nc2nnc(-c3ccc(Cl)s3)o2)cc1,65
Cc1cc(/C=N/n2cnnc2)c(C)n1-c1ccc(OCc2ccc(F)cc2)cc1,86
O=C(OCc1c(F)cccc1Cl)c1cnccn1,-
O=S1(=O)Nc2c(ccc3cccnc23)-c2ccccc21,91
CCC(=O)NC1(C(F)(F)F)C(=O)NC(C)=C1C#N (centres undefined),-
Cc1nn(-c2nc3ccccc3s2)c(C)c1Oc1ccccc1O,-
CCc1cc2c(=O)c(-c3nc4ccccc4[nH]3)coc2c(CN2CCCC(C)C2)c1O (centres undefined),-
c1ccc(OCCSc2nnc3sc4ccccc4n23)cc1,54
Nc1nc(CSc2ncn(-c3ccccc3)n2)cs1,-
CCOC(=O)N1CCc2c(sc3c2C(=O)NC(c2ccc(-c4ccc(Cl)cc4)o2)N3)C1 (centres undefined),-
CCCN(Cc1ccccc1)C(=O)Nc1ccc2c(c1)nnn2C,-
COC(=O)C(Cc1ccc(O)cc1)NC(=O)c1ccccc1OC (centres undefined),-
Cc1ccc(-c2nc(-c3ccccn3)no2)cc1,92
COc1ccc(S(=O)(=O)N2CCCC2C(=O)Nc2ccc(O)cc2)cc1 (centres undefined),-
CCc1nnc(NC(=O)CSc2nc(C)c3c(c2C#N)CCCC3)s1,-
Cc1ccccc1NS(=O)(=O)c1ccc(OCC(=O)N2CCCC2)cc1,-
Cc1nc2c(cc(Oc3ccc(S(=O)(=O)N4CCOCC4)cn3)c3ccsc32)s1,-
O=C(CCN1CCN(c2ccccc2)CC1)Nc1nccs1,-
Clc1cccc(-c2nc(-c3ccccn3)no2)c1,71
O=C(CSc1nnc(-c2cccnc2)n1Cc1ccco1)N1c2ccccc2Sc2ccccc21,-
O=C(NCCCN1CCOCC1)c1csc2c1CCCC2,74
CCC(C(=O)N1CCc2ccccc2C1)n1nc(C)n2c(cc3occc32)c1=O (centres undefined),-
O=C(CSc1nc2cc(Cl)ccc2o1)c1cccs1,-
SMILES,SF-1 inh
c1ccc(-c2cc(N3CCOCC3)nc(-c3ccccc3)n2)cc1,-
Cc1cc(C)n2nc(SCC3COc4ccccc4O3)nc2n1 (centres undefined),-
c1ccc(CCCc2nc(-c3ccccn3)no2)cc1,-
COc1cccc(C(=O)Nc2cccc(-c3nnc(-c4ccccc4)o3)c2)c1,-
Cc1cc(O)c(C2(C(F)(F)F)NCCNC2=O)cc1C (centres undefined),-
COc1cccc(N2CCN(C(=O)c3ccc4nc(N5CCCCC5)sc4c3)CC2)c1,-
